In all, about 33,000 sequences were measured (“E-score (-0.5 to 0.5)”: median about -0.035, highest 2% from about 0.35 on). The sample as a whole holds a higher share of the highest values than the screen did.
Target: T1, Pdr3 (UniProt P33200)
T1 sequence: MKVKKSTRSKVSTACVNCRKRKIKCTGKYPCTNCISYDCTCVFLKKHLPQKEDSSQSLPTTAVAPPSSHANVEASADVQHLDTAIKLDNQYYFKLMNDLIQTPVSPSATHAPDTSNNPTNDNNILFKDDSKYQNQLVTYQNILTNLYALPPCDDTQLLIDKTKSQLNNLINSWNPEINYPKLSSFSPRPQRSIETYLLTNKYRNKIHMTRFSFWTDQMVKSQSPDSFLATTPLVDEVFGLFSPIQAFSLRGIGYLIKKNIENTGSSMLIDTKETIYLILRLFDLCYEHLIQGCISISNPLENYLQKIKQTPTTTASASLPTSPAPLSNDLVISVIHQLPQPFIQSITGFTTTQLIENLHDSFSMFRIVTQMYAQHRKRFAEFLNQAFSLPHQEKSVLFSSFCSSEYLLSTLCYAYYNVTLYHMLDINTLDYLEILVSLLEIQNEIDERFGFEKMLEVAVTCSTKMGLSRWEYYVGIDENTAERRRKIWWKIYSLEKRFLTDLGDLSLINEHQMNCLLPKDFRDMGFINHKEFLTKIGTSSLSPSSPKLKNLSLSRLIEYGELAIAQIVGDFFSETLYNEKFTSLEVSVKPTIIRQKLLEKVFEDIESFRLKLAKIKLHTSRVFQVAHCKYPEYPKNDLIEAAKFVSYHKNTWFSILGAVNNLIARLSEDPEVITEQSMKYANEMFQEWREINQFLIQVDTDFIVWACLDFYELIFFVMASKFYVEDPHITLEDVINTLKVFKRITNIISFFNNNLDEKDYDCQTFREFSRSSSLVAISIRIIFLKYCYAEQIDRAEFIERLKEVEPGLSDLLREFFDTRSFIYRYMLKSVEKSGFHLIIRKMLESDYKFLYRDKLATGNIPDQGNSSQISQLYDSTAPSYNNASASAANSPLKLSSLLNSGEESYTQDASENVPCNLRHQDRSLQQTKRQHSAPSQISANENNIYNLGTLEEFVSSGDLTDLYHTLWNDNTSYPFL
Test: PBM E-score (8-mer binding enrichment) (E-score (-0.5 to 0.5)); higher = stronger / more preferred TF binding
Details: protein concentration: 200 nM; construct: GST-full length
Description: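 Universal 'all 10-mer' protein binding microarrays (Agilent AMADID 015681) probed with GST-tagged S. cerevisiae TFs (full-length or DBD) made by in vitro transcription/translation (PURExpress), about 100-200 nM. Bound TF was detected with fluorescent anti-GST. Each ungapped 8-mer (which stands for itself and its reverse complement) is scored by the PBM enrichment score (E-score), a modified Wilcoxon-Mann-Whitney statistic from -0.5 to +0.5, computed with the Universal PBM Analysis Suite. Scale: above 0.35 generally sequence-specific binding.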

Sequence	PBM E-score
CTGAAGTC	0.0005
ACATATCT	0.0252
GCGTTCCC	0.139
AGGCGGCG	0.0493
AATCAACT	0.0921
AGGGTTCC	0.249
ATCTTCGA	-0.115
GGCCGATA	0.0764
GTTCGGCA	0.054
ACGTCTAT	-0.168
ACACCGGT	0.14
CCGGGCTC	0.224
ACTTCCAA	-0.127
CGCGGCAA	0.341
CAAGGGCA	-0.0651
GAAGGAAC	0.0934
CGCCGACG	0.0962
ACTCCAGT	-0.118
AGATCGGG	0.0992
CAGATGCA	-0.278
CCACCGGA	0.428
CACCCGCC	0.332
AGGATCTA	-0.352
GGGAAACA	0.161
AGCCGGAA	0.438

Sequence	PBM E-score
CGCGGCGC	0.398
ACTCCGCG	0.397
GCCGGAGA	0.244
CACCGTCA	0.00596
AGCTCGGA	0.316
CGGAAAGA	0.428
ATCCGGGC	0.386
ACCGGGGA	0.0294
CCAACGGA	0.362
GGCGGCGA	0.243
GGCCGGCA	0.367
CGGAGCAA	0.338
CCGGGGGA	0.311
CTCCACGA	-0.144
CTGCCGGA	0.32
GCGCCGGA	0.384
AGGCCTTA	-0.254
ACTGAGAA	-0.121
TAGCCGCA	-0.0883
ATGTTGCG	0.091
CGGCATTA	0.357
AATCTGCT	-0.15
ATGTTCCG	0.48
CACCCAGC	-0.0529
AAGCTGTC	-0.208

Sequence	PBM E-score
AACGGACA	0.363
ACCATGGA	-0.151
GATTCCGC	0.455
AGCCTTTC	-0.167
ACGGGACG	0.295
ACGGCACC	-0.0873
CCCTTCCA	-0.00559
ACGCCTGA	-0.148
AATTCCCG	0.298
GTCAAAGA	-0.212
CCGGGCAC	0.364
GCCCGGCA	0.225
AACGGGAG	0.179
ACTCCATA	-0.0901
ATGGAATC	0.205
GGACGGCC	0.188
CCTTCCGA	0.323
CTCGGAAG	0.39
ACCTCCGG	0.402
AACCCGCC	0.165
ATGTACCG	-0.0139
AACGGAGC	0.275
GTACTCGA	-0.0779
CGGTACCC	-0.0572
CCCCCGGC	0.037

Sequence	PBM E-score
CTGGTCTA	-0.254
AAGGCCAG	-0.0965
AGCGGGAC	0.185
GACGTCTC	-0.145
CAAAGAGC	-0.0254
CAACCGGG	0.129
GGGCGGAC	0.373
ACTACGGA	0.362
AAACTCTT	-0.264
GGAAGACC	0.202
CGACGGAA	0.439
CTATCTAA	0.00128
ACGGACCC	0.344
AGATCCGC	0.351
CTCGCCCA	-0.0292
AGGGAACA	-0.0421
TCACCGGA	0.329
ACGGAGTA	0.297
AGGAACGC	-0.00648
GGGAATCA	0.0382
CGATCTGA	0.0713
CGTTCCAA	-0.0612
ACGGCCGG	0.344
GGCCAAGA	-0.176
ACGCCCGG	0.311

Sequence	PBM E-score
CGCGGGCA	0.397
ATCCCGAG	0.395
ACGCTTCG	0.00401
AAGGAATA	-0.0227
ACCCGGAG	0.38
GGAACTCC	0.366
CAGTTACC	-0.0312
CGAAAGCC	-0.105
ATCCGTTG	0.376
GGAGTAAC	0.0889
TGCAATAA	-0.00943
AACTCGGA	0.296
CATTCCGC	0.421
GCCGGCAC	0.392
AGCTGTTG	-0.0549
AGCATTCA	-0.0565
AGTTTGAT	0.0669
AGGTCCGA	0.305
AACGGACG	0.241
ACCCGGCA	0.256
CTCCGGCA	0.34
ATGCGCAT	0.165
AGGAGCGA	-0.199
AGGAACTC	0.0544
GTGCGGCA	0.0901

Sequence	PBM E-score
CAGATGCG	-0.126
TAAGCACA	0.108
ACTTTGAA	-0.202
ACTTCCCA	-0.0401
ATATCGAT	0.104
GATCCCAA	0.0388
AATTCAGC	0.0247
ATGTTCCC	0.153
ACAGTATC	-0.21
CTTCCTGA	0.0336
CGCGGGAC	0.444
CAGGCACA	-0.171
AATAGGCG	0.313
TATTCCAA	-0.091
CCCACCCC	0.198
CGGGGGCC	0.142
GCGGCGGA	0.404
AACACGGC	0.154
ATGTTTAC	-0.0373
ACCACGGG	0.205
CTAACGGA	0.389
ACTTTCCT	-0.151
CTCCCGGA	0.386
ATGGAATG	0.184
AAATACGG	0.0148

Sequence	PBM E-score
CCCGCATC	0.0416
ATATCCGA	0.346
GGTTCTTA	-0.0791
ACCCGCCA	0.0368
GTACCGTA	0.029
ACGCTATG	-0.187
ATCCCGCA	0.21
ACTCCGAC	0.255
CAGATAGC	-0.0206
CTTCCGAA	0.385
CCGACGGA	0.413
ACGAGCCG	0.134
CAGTTTCC	0.253
AGCCCGAG	-0.044
ATTAGCAG	-0.0762
CATTCCAC	0.0732
CGCAAATA	0.125
AGTTCAAG	0.0398
ATCGGAGG	0.0523
CTAGGACA	-0.0782
GGCCGGTA	0.274
CCTCTACC	-0.104
